From PubChem BioAssay (NCATS) come the findings set out here.

Records with an inconclusive call do not appear. Active and inactive are the calls of the source. Unless noted, calls follow the shape of the dose curve; as a rule, active = well fitted curve in the direction sought with a large enough effect; inconclusive = small, poorly fitted or top-dose-only effect, or another doubt; inactive = no such curve, though single readings can be large; an effect the other way counts as inactive or inconclusive.

Experiment [1] concerns the target Cytochrome P450 3A4 (Homo sapiens) (UniProt P08684). The experiment can be described thus: qHTS Assay for Inhibitors and Substrates of Cytochrome P450 3A4 (AID 884). Also: % is scaled to controls: 0 for no effect and ±100 for the full control effect; nearly all actives have a fitted effect of over 50% in size. The gist of the method:
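Luminescent readout of luciferin produced by CYP3A4 (20 nM) dealkylation of Luciferin-PPXE, 25 uM (its KM). NADPH-driven reaction ran 60 min at RT after 10 min compound preincubation; data scaled to 57 uM ketoconazole as 100% inhibition.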

Experiment [2] is described as follows: Confirmation and Secondary Assay for Modulators of Hemoglobin Beta Chain Splicing at IVS2 654 locus (AID 910).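 Also: HeLa cells stably carrying EGFP split by mutant beta-globin IVS2-654 intron; % of control where 0% means no effect.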 Summed up: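 HeLa cells stably expressing EGFP interrupted by β-globin IVS2-654 intron, seeded overnight in Opti-MEM/2% FCS, then treated 2 days at 37 °C. Restored splicing read as total peak GFP intensity per well by laser scanning cytometry (488 nm excitation, 500–520 nm emission); 500 nM antisense PNA as control.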

Experiment [3] can be described thus: Confirmation and Secondary Assay for Modulators of Hemoglobin Beta Chain Splicing at IVS2 705 locus (AID 930).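 Also: HeLa cells stably expressing the EGFP-705 splicing reporter; GFP fluorescence per well restored by corrected splicing of the IVS2-705 intron in EGFP; % of control where 0% means no effect.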 The gist of the method:
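First, HeLa EGFP-705 cells are seeded at 500/well in Optimem with 2% FCS and left overnight. Next, compound or DMSO is added for 2 days. Finally wells are laser-scanned and total peak GFP intensity scored.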

A short description of experiment [4]: qHTS Assay for Lipid Storage Modulators (AID 1519; calls by dose curve; as to activity change, negative = inhibition: % is scaled to controls: 0 for no effect and ±100 for the full control effect). Conditions: Drosophila S3 cells, BODIPY lipid droplet/cell ratio, laser cytometry, cells loaded with oleic acid; for activity change, negative = inhibition: at 57.5 µM (top of the series). Summed up: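 Cells seeded at 5,000 per well were treated with compounds over a concentration series and loaded with oleic acid (400 uM, as added). Lipid droplet fluorescence (488 nm excitation, 500-530 nm channel) was read by laser-scanning cytometry and normalized to 20 uM Triacsin C.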
Background: In qHTS, concentration-response curves come from the screen itself.

Experiment [5] deals with Cytochrome P450 3A4 (Homo sapiens) (UniProt P08684). The experiment can be described thus: qHTS Assay for Activators of Cytochrome P450 3A4 (AID 885). Also: nearly all actives have a fitted effect of over 65% in size. The gist of the method:
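Activators are scored by enhanced luminescence from CYP3A4 conversion of luciferin-PPXE (25uM, equal to KM) to luciferin, after 60 min at RT with an NADPH-regenerating system.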

[6] abbreviates: measured here: cell count channel max response.
Where [7] appears, read: measured here: lipid channel max response.

Chain of Cytochrome P450 3A4 (Homo sapiens) (P08684 whole entry, looked up): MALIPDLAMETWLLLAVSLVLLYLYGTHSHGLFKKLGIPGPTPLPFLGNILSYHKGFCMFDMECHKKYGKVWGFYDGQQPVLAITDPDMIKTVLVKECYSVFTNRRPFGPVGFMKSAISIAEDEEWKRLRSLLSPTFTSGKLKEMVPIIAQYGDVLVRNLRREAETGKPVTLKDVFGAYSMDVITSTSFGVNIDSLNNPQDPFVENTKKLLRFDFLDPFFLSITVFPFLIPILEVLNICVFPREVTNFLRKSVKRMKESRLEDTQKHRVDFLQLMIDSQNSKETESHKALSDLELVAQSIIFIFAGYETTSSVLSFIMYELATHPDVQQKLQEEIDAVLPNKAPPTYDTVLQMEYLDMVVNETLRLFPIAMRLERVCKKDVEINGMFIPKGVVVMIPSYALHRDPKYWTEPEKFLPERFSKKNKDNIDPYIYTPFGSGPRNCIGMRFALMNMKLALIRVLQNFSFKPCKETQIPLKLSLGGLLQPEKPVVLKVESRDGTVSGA

`C[C@]12CCC3C(C=CC4=CC(=O)CC[C@]43C)C1CC[C@]2(O)CCC(=O)O` (some centres undefined): the Potency entry in experiment [1], in experiment [2] and in experiment [3] was “inactive” each time. Also, in experiment [4], the activity change, negative = inhibition was 1.44% (inactive). The max response in experiment [4] (setting [6]) is 28.8%; in experiment [4] (setting [7]) it was 34.1%.
In the case of `NCC(=O)c1ccccc1`, the Potency result in experiment [5], in experiment [2] and in experiment [3] was “inactive” throughout. For the same compound, the activity change, negative = inhibition in experiment [4] was 8.66% (inactive). Besides, the max response worked out at 23.8% in experiment [4] (setting [6]) and 35.4% in experiment [4] (setting [7]).
For `CC1CC[C@@]2(OC1)OC1C(O)C3C4CC[C@H]5CC(O[C@@H]6O[C@@H](CO)[C@H](OC7OC(CO)C(O)C(OC8OCC(O)C(O)[C@H]8O)[C@@H]7O[C@@H]7OC(CO)[C@H](O)[C@@H](O[C@@H]8OC(CO)C(O)C(O)C8O)C7O)C(O)C6O)C(O)C[C@]5(C)C4CC[C@]3(C)C1C2C` (some centres undefined), the Potency result in experiment [5], in experiment [2] and in experiment [3] was “inactive” throughout. The activity change, negative = inhibition in experiment [4] is -0.601% (inactive). For the same compound, the max response in experiment [4] (setting [6]) is -28.8%; in experiment [4] (setting [7]), -26%.
With `COc1cc2c(cc1O)CCNC2C` (centres undefined), the Potency result in experiment [1], in experiment [2] and in experiment [3] was “inactive” each time. Also, the activity change, negative = inhibition in experiment [4] is 6.98% (inactive). For the same compound, the max response in experiment [4] (setting [6]) was found to be 8.33%; in experiment [4] (setting [7]) it was 17.5%.
